This note sets out measurements from PubChem BioAssay (NCATS).

Where “and” joins values, the source holds several entries; their conditions need not be identical. Identical values can stand only once. Values without a mark were called inactive. Records with an inconclusive call do not appear. Calls of active or inactive are those of the source. Unless noted, calls come from the whole dose curve; as a rule, active = well fitted curve in the direction sought with a large enough effect; inconclusive = small, poorly fitted or top-dose-only effect, or another doubt; inactive = no such curve, though single readings can be large; an effect the other way counts as inactive or inconclusive. Where only a bound is given, the exact number is not on record here.

The nature of assay [1]: Cell Viability - MRC5 (AID 434; calls by dose curve;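 note: potency is the fitted concentration of half-maximal effect; cells exposed to compound for 40 hours at 37 °C; potency reflects cytotoxicity seen as loss of intracellular ATP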). The settings on record: MRC5 lung fibroblast viability, qHTS. The method in brief:
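Decrease in intracellular ATP, quantified by luciferase light output, reflects compound toxicity toward MRC5 cells exposed for 40 hr in complete culture medium. Concentration-response curves, scaled between DMSO and 100 uM tamoxifen, gave AC50 values.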
On the technique in general: Quantitative high-throughput screening tests each substance at several concentrations.

Assay [2] is described as follows: Cell Viability - HUV-EC-C (AID 542). Note: nearly all actives have a fitted effect of over 35% in size. Note: potency is the fitted concentration of half-maximal effect. The note with it: HUV-EC-C endothelial cell viability, qHTS; series mostly up to 92.2 µM. The procedure, abridged: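 Cells were seeded at 1000 per well and incubated 5 hr at 37 °C before compound addition. After 40 hr at 37 °C, CellTiter-Glo reagent was added for 20 min and luminescence read. AC50 values came from Hill-equation modelling.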

A short description of assay [3]: Cellular Toxicity (caspase-3) HepG2 (AID 654).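 Note: cells exposed to compound for 16 hours before reading; 0% = DMSO alone and 100% = caspase signal from 100 µM tamoxifen.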 The settings on record: HepG2 caspase-3 activation, luminescence; series mostly up to 92.2 µM. The method in brief:
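Caspase 3/7 activation in HepG2 is measured as rising luminescence after a 16 hr treatment at 37 °C. Values are scaled between DMSO basal and 100 uM tamoxifen, and AC50 is fitted with the Hill equation.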

Assay [4] can be described thus: Cellular Toxicity (caspase-3) HUV-EC-C (AID 656). The settings on record: HUV-EC-C cells, caspase-3 activation (apoptosis); series mostly up to 92.2 µM. The method in brief:
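HUV-EC-C endothelial cells, 1000/well, were pre-incubated 5 hr at 37°C, then exposed to compounds for 16 hr at 37°C. Caspase-Glo 3/7 luminescence was read after 20 min at room temperature. AC50 came from Hill fits, normalized to DMSO and 100 uM tamoxifen.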

Assay [5] is described as follows: Cellular Toxicity (caspase-3) SHSY5Y (AID 657). The note with it: SH-SY5Y caspase-3 activation; series mostly up to 91.7 µM. The method in brief: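 SH-SY5Y human neuroblastoma cells (1500/well) were treated with compounds for 16 h at 37 °C, then Caspase-Glo 3/7 luminescence was read after 1 h at room temperature. Data normalized to DMSO and 10 uM staurosporine; AC50 from Hill fits.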

Assay [6] is described as follows: Cellular Toxicity (caspase-3) BJ (AID 658). The settings on record: BJ fibroblasts, luminescence; Potency: caspase-3 activation; series mostly up to 91.7 µM. The method in brief:
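Plated BJ cells (1000/well) rested 5 hr, received compound for 16 hr at 37 °C, then Caspase-Glo 3/7 reagent for 1 hr at room temperature before luminescence reading.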

A short description of assay [7]: Cellular Toxicity (caspase-3) MRC-5 (AID 659). The note with it: MRC-5 cells, luminescence, normalized: DMSO 0%, 10 µM staurosporine 100%; series mostly up to 91.7 µM. The procedure, abridged: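 Apoptosis readout in MRC-5 cells: luciferase light generated after caspase 3/7 cleaves a peptide-aminoluciferin substrate, measured post 16 hr compound incubation at 37 °C.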

The nature of assay [8]: Cellular Toxicity (caspase-3) Mesangial (AID 660).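 Note: combined caspase 3 and 7 activity read by Caspase-Glo luminescence; cells exposed to compound for 16 h before the caspase read.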 The note with it: mesangial cells, normalized: DMSO 0%, 100 µM tamoxifen 100%; series mostly up to 91.7 µM. The procedure, abridged: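 Seed cells derived from normal human renal glomeruli, incubate 5 h, add compounds across concentrations and incubate 16 h at 37 °C. Caspase 3/7 activation is then quantified by luciferase light, with AC50 derived by Hill modeling.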

Assay [9] can be described thus: Cellular Toxicity (caspase-3) H-4-II-E (AID 663).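 Note: cells exposed to compound for 16 hr before readout.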 The settings on record: H-4-II-E rat hepatoma; Potency: caspase-3 activation; series mostly up to 92.2 µM. The procedure, abridged: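 Caspase 3/7 activation measured in H-4-II-E cells in complete culture medium after 16 hr treatment at 37 °C, using luciferase-coupled substrate readout; AC50 values come from Hill-equation fits of normalized concentration-response data.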

Assay [10] in a line: Cellular Toxicity (caspase-3) Hek293 (AID 664).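 Note: cells exposed to compound for 16 h at 37 °C before readout.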 The settings on record: HEK293 caspase-3 activation, DMSO = 0%, 100 µM tamoxifen = 100%; at 92.2 µM (top of the series). The procedure, abridged:
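qHTS, HEK293 (human embryonic kidney), 16 h cpd exposure in complete medium. Caspase-3/7 activation = luminescence increase; normalized to DMSO/100 uM tamoxifen; Hill-fit AC50.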

A short description of assay [11]: Cellular Toxicity (caspase-3) N2a (AID 665).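 Note: compound exposure lasted 16 h at 37 °C before readout.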 The settings on record: N2a cells, luminescence, normalized: DMSO 0%, 10 µM staurosporine 100%; series mostly up to 92.2 µM. The method in brief:
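Caspase-3/7 activation, measured as increased luminescence from aminoluciferin release, is quantified in mouse N2a cells exposed to compounds for 16 h. Values are normalized to DMSO and 10 uM staurosporine, with AC50 derived by Hill modelling.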

Assay [12] in a line: Cellular Toxicity (caspase-3) NIH 3T3 (AID 666).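 Note: caspase signal read after 16 h compound exposure; 0% = DMSO basal and 100% = 100 µM tamoxifen stimulation.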 The note with it: NIH 3T3 caspase-3 activation, apoptosis/toxicity, 0% DMSO, 100% is 100 µM tamoxifen; series mostly up to 92.2 µM. The method in brief: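 Cells were plated at 1000 per well and incubated 5 hr at 37°C, then compound was added for 16 hr. Caspase-Glo 3/7 reagent followed for 20 min at room temperature before luminescence was read.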

Assay [13] can be described thus: Cellular Toxicity (caspase-3) Renal Proximal Tubule (AID 667).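 Note: cells exposed to compound for 16 hours at 37 °C before detection.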 The settings on record: renal proximal tubule cells, primary cells freshly taken from rat; Potency: caspase-3 activation; series mostly up to 91.7 µM. The method in brief: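 Primary rat proximal tubule cells, 1000/well, 5 h plating at 37 °C, then compound 16 h at 37 °C. Caspase-Glo 3/7 reagent, 1 h RT, luminescence. Normalized to DMSO (basal) and 10 uM staurosporine (100%); Hill-fit AC50.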

Assay [14] is described as follows: MultiTox-Fluor Cytotoxicity Assay - LYMP1-003 - Live Cells (AID 962).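 Note: 0% = DMSO only and full loss = 92 µM tetraoctylammonium bromide; cytotoxic hits lower the live-cell protease signal.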 The note with it: LYMP1-003 lymphoblastoid cells, MultiTox-Fluor live-cell protease fluorescence; series mostly up to 92.2 µM. The method in brief: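 Acute cytotoxicity is scored as a drop in live-cell protease activity in human lymphoblastoid LYMP1-003 cells after 16 hr compound exposure at 37 C. AC50 values come from Hill-equation modelling of concentration-response data.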

Assay [15] in a line: Cell Viability - LYMP2-003 (AID 965).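 Note: cells exposed to compounds for 24 h before reading; nearly all actives have a fitted effect of over 50% in size.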 Note: potency is the fitted concentration of half-maximal effect. The settings on record: LYMP2-003 lymphoblastoid cell viability; series mostly up to 92.2 µM. The procedure, abridged: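 Human lymphoblastoid cells (2500/well) were pre-incubated 5 hr at 37 C, then exposed to compounds over a concentration range for 24 hr at 37 C. Intracellular ATP was read by CellTiter-Glo luminescence; AC50 came from Hill-equation fits.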

Assay [16] is described as follows: qHTS Assay for Identification of Small Molecule Inducers of Hypoxia Response (AID 2120; active = well fitted curve in the direction sought with a large enough effect in the signal ratio, with a control signal flat, not every such curve was filed as active; the % refers to the signal ratio; note: 0% is about no effect). The note with it: hypoxia response reporter cells, beta-lactamase ratio readout; series mostly up to 104 µM. The method in brief: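 Cell-based qHTS for reporter induction: hypoxia response element controlled beta-lactamase in ME-180 cells. Compounds incubated 17 h at 37 degrees C; activity from blue/green (460/530 nm) ratio, inducers ranked by AC50.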

In assay [17] the target is Peroxisome proliferator-activated receptor alpha (Homo sapiens) (UniProt Q07869). The assay can be described thus: qHTS assay for small molecule agonists of the peroxisome proliferator-activated receptor alpha (PPARalpha) signaling pathway (AID 651778). Note: % of control where 0% means no effect. The note with it: PathHunter PPARalpha complementation, chemiluminescence, 6 h; max response: hits give high values. The method in brief: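 Cells plated at 2,000/well and held overnight at 37 C, 5% CO2, then compound added by pin tool for 6 hr; after PathHunter detection reagent and 60 min at room temperature, chemiluminescence from enzyme complementation was read.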

A short description of assay [18]: qHTS assay for small molecule agonists of the antioxidant response element (ARE) signaling pathway measured by Nrf2-dependant transcriptional activity - cell viability counter screen (AID 720653; active = well fitted curve in the direction sought with a large enough effect in the repeat runs; an effect the other way counts as inactive or inconclusive; note: % is set by controls: 0 for no effect and ±100 for the full control effect). The note with it: ARE-bla HepG2 viability, CellTiter-Glo ATP luminescence, 16 h; max response: hits give low values. The procedure, abridged:
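ARE-bla HepG2 cells (2,000/well) rested 5 hrs at 37C/5% CO2, then exposed to compounds in DMSO for 16 hrs. Viability was read in the same wells as intracellular ATP by luminescence, 30 min at room temperature after reagent addition.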

Assay [19] can be described thus: qHTS assay for cell viability of HEK293 cells (AID 743288). Note: % is set by controls: 0 for no effect and ±100 for the full control effect; nearly all actives have a fitted effect of over 50% in size. The settings on record: ATP luminescence (CellTiter-Glo), 18 h; max response: hits give low values. The procedure, abridged: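 After 18 h compound exposure at 37 C, parental HEK293 cells (2,000/well) are lysed with CellTiter-Glo and luminescence is read following 30 min at room temperature.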
Assay [20] in a line: qHTS assay for cell viability of the p53RE-bla HCT-116 cell line (AID 743292). Note: % is set by controls: 0 for no effect and ±100 for the full control effect; nearly all actives have a fitted effect of over 55% in size. The note with it: p53RE-bla HCT-116 viability, ATP luminescence, 16 h; series mostly up to 95 µM. The procedure, abridged:
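Viability of compound-treated p53RE-bla HCT-116 cells is taken from ATP-dependent luciferase luminescence. Treatment lasts 16 h at 37 C after a 5 h settling period; detection follows 30 min at room temperature.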

Chain of Peroxisome proliferator-activated receptor alpha (Homo sapiens) (Q07869 whole entry, looked up): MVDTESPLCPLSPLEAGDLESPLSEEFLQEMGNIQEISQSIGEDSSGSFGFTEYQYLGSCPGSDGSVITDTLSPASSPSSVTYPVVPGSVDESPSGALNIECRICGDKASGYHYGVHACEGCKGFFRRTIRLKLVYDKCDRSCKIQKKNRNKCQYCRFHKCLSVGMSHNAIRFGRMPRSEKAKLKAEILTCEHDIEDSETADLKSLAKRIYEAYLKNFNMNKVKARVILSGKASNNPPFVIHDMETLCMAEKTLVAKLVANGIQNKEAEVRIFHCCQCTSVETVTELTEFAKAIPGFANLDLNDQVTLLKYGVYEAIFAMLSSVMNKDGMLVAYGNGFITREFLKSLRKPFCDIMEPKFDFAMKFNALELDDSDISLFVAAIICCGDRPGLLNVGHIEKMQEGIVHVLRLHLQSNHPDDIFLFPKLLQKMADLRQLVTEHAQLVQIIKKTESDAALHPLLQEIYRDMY

As for `NC(=O)Nc1nc2ccccc2[nH]1`, in assay [1], the Potency is greater than 92 µM. Also, the Potency entry in assay [2], in assay [3], in assay [4], in assay [5], in assay [6] and in assay [9] was “inactive” in each case. Besides, the Potency result in assay [13], in assay [14], in assay [15], in assay [16] and in assay [20] was “inactive” in each case. Also, the compound was classed as inactive in [7], in assay [8], in assay [11] and in assay [12]. Further, in assay [10], the caspase-3 activation was -0.34%. Besides, the max response was -2.7% in [17], -9.91% in [18] and -5.65% in [19].

Turning to `Cc1cc(-c2ccc(N=Nc3cc(S(=O)(=O)O)c4ccccc4c3N)c(C)c2)ccc1N=Nc1cc(S(=O)(=O)O)c2ccccc2c1N`, the Potency is greater than 92 µM in assay [1] and 25.1 µM (active) in [2]. For the same compound, the Potency entry in assay [3], in [4], in assay [5], in assay [6], in assay [9] and in assay [13] was “inactive” each time. For the same compound, the Potency entry in [14], in [15] and in assay [16] was “inactive” each time. The call in [7], in assay [8], in [11] and in assay [12] was inactive. The caspase-3 activation in [10] is -4.55%. The max response is -11.9% in [17] and -27.3% in assay [18].

Consider `CCCCCCCC/C=C\CCCCCCCC(=O)N(CCO)CCO`, for which the Potency in [1] is greater than 92 µM; in assay [2], 39.8 µM (active). The Potency entry in assay [3], in assay [4], in assay [5], in assay [6], in assay [13] and in assay [14] was “inactive” throughout. Also, the Potency result in [15], in assay [16] and in assay [20] was “inactive” each time. The result in assay [7], in [8], in assay [11] and in assay [12] was inactive. Further, the results for the max response in assay [17], in [18] and in [19] were 28.4%, -24.9% and -16%, respectively.

As for `CC(=O)CC(=O)Nc1ccccc1`, in assay [1], the Potency was greater than 92 µM. The Potency entry in assay [2], in assay [3], in assay [4], in assay [5], in assay [6] and in assay [9] was “inactive” each time. The Potency result in assay [13], in assay [14], in assay [15], in assay [16] and in assay [20] was “inactive” each time. The compound was called inactive in assay [7], in assay [8], in assay [11] and in assay [12]. In addition, the caspase-3 activation in assay [10] is -0.00159%. In addition, the max response in assay [17] is 0.169% and 0.0126%; in [18] it was -0.0894% and -4.18%; in assay [19], 2.12% and -0.894%.

Take `O=CC(=O)c1ccccc1`: in assay [1], the Potency is greater than 92 µM. Further, the Potency entry in assay [2], in assay [3], in [4], in assay [5], in [6] and in assay [9] was “inactive” throughout. Also, the Potency entry in assay [13], in assay [14], in [15], in [16] and in assay [20] was “inactive” in each case. Further, the outcome in assay [7], in assay [8], in assay [11] and in [12] was inactive. For the same compound, in assay [10], the caspase-3 activation is 3.78%. Also, the max response is -2.48% in [17], -2.84% in [18] and -4.94% in [19].

As to `O=C(OCC1CO1)C1CCCCC1C(=O)OCC1CO1` (stereo unspecified), the Potency in [1] is greater than 92 µM; in assay [15], 50.1 µM (active). The Potency result in assay [2], in assay [3], in [4], in [5], in assay [6] and in [9] was “inactive” in each case. In addition, the Potency result in assay [13], in [14], in [16] and in assay [20] was “inactive” throughout. In addition, the compound was called inactive in [7], in assay [8], in assay [11] and in assay [12]. Also, the caspase-3 activation in [10] was 4.8%. Also, the max response was 11.4% in assay [17], 4.68% in [18] and -26.2% in [19].
